ChEMBL document CHEMBL3988442, “University of Dundee, Small-Polar-MMV Screening Library” (2021)
The whole screen tested about 66,000 compounds, of which about 960 (1.5%) showed an effect of 50% or more. Only a selection was taken, and strong results are over-represented in it overall.

Test system: Trypanosoma brucei
Assay: Trypanosoma brucei 72 hour study
Type: functional, organism-based
Set-up: scale not given: in the data most compounds retested in dose-response had high values

In the case of COc1cnc(C2(O)CCN(C(=O)c3ccccn3)CC2)c(OC)n1, the “Percent Effect” value (30.3 µM, […]) is reported as -9.61%.
In the case of COc1c(CNCCNC(=O)c2cccc(C)c2)c(C)nn1C.Cl, the “Percent Effect” value (30.3 µM, […]) is reported as 0.1013%.
For O=C(NCC1CC1)[C@H]1C[C@@H]2CN(C(=O)NCc3ccccc3)C[C@H]1O2, the “Percent Effect” value (30 µM, 30.03 µM) was 46.62%.
In the case of COc1cccc(-c2n[nH]cc2CNC2CCN(C(C)C)CC2)c1.Cl, the “Percent Effect” value (30 µM, 30.03 µM) is reported as -15.13%.
With CC(C)c1nn(C)c(Cl)c1CNC1CCOc2ccccc21.Cl (stereo not given) the “Percent Effect” value (30 µM, 30.03 µM) was 55.88%.
CC(C)c1nn(C)c(N(C)C)c1CNC1CCOc2ccccc21 (stereo not given) was tested, and the “Percent Effect” value (30 µM, 30.03 µM) was -51.78%.
COc1c(CNC2CCOc3ccccc32)c(C(C)C)nn1C (stereo not given) was tested, and the “Percent Effect” value (30 µM, 30.03 µM) was 25.19%.
CN1CC(=O)N(c2cccc(F)c2)CC12CCN(CC1CCOCC1)C2.O=C(O)C(F)(F)F.O=C(O)C(F)(F)F (stereo not given) was tested, and the “Percent Effect” value (30 µM, 30.03 µM) was 9.991%.
COc1ccc(C2=Nn3c(CN)nnc3-c3ccccc3C2)cc1 was tested, and the “Percent Effect” value (30 µM, 30.03 µM) was 2.28%.
In the case of COc1ncccc1C(=O)N1CCCC(n2ccnc2C)C1 (stereo not given), the “Percent Effect” value (30.3 µM, […]) is reported as -7.34%.
For Cc1ccoc1C(=O)NC1CCN(Cc2ccccc2F)CC1, the “Percent Effect” value (10 µM) was -23.23% and the “Percent Effect” value (30.3 µM, […]) was 4.829%.
Cc1ccoc1C(=O)NC1CCN(Cc2cccc3ccccc23)CC1 was tested, and the “Percent Effect” value (10 µM) was -9.27% and the “Percent Effect” value (30.3 µM, […]) was 57.41%.
For Cc1ccoc1C(=O)NC1CCN(Cc2ccccc2C#N)CC1, the “Percent Effect” value (10 µM) was 15.78% and the “Percent Effect” value (30.3 µM, […]) was -0.9403%.
O=C(NC1CCN(Cc2cccc3c2OCCO3)CC1)c1cccs1 was tested, and the “Percent Effect” value (10 µM) was 10.83% and the “Percent Effect” value (30.3 µM, […]) was 7.019%.
In the case of Cc1ccc(C(=O)NC2CCN(Cc3cccc4c3OCCO4)CC2)s1, the “Percent Effect” value (10 µM) is reported as -2.683% and the “Percent Effect” value (30.3 µM, […]) is reported as 68.24%.
For CC(C)C(=O)NC1CCN(Cc2cccc3c2OCCO3)CC1, the “Percent Effect” value (30 µM, 30.03 µM) was -15.03%.
In the case of O=C(O)C(F)(F)F.O=C(c1ccc(F)cc1)N1CCC2(CCN(Cc3ccccn3)C2=O)C1 (stereo not given), the “Percent Effect” value (30 µM, 30.03 µM) is reported as -50.24%.
With Cc1csc2ncc(-c3ccnc(N4CCC[C@H](C(N)=O)C4)n3)c(=O)n12 the “Percent Effect” value (30.3 µM, […]) was -8.345%.
CCN(CC)Cc1cn2c(n1)CN(C1CCOC1)CC2.O=C(O)C(F)(F)F.O=C(O)C(F)(F)F (stereo not given) was tested, and the “Percent Effect” value (30.3 µM, […]) was -56.79%.
Cc1ccccc1C(N)c1ccncc1.Cl (stereo not given) was tested, and the “Percent Effect” value (30.3 µM, […]) was -1.36%.
With CCOc1c(F)cccc1C(=O)N(CC)C(C)c1ccncc1 (stereo not given) the “Percent Effect” value (30.3 µM, […]) was 3.975%.
In the case of CCOc1c(F)cccc1C(=O)N(c1cccnc1)C(C)C, the “Percent Effect” value (30.3 µM, […]) is reported as 99.6%.
In the case of CCOc1c(F)cccc1C(=O)N(CC)C(C)c1cccnc1 (stereo not given), the “Percent Effect” value (30.3 µM, […]) is reported as 6.068%.
Cc1cc(C(=O)N2CCC3(CC2)C(=O)N(C)CCN3CC(C)C)c(C)o1.O=C(O)C(F)(F)F was tested, and the “Percent Effect” value (30.3 µM, […]) was 2.031%.
For CCOC(=O)[C@]12CCCN(Cc3cccs3)C[C@H]1CN(C(C)C)C2.O=C(O)C(F)(F)F.O=C(O)C(F)(F)F, the “Percent Effect” value (30.3 µM, […]) was -11.59%.
